Compound activity deposited in PubChem by National Center for Advancing Translational Sciences (NCATS).
Shown are actives, neighbours in structure and some others; about 15% of the full set was active somewhere.
HCV inh: HCV inhibition; Huh7.5.1 HCVcc-Cre infection, luciferase reporter, 44 h; Potency, µM (highest dose often 41.8 µM), usual class: inhibitors; actives 3.4% (n = 340,000); AID 651820
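Reporter virus HCVcc-Cre (~0.5 moi) infects cells exposed to compound; seeding density 1,000 cells/well with 4 h settling beforehand. Luminescence, 15 sec read, taken 44 h post-infection following a 15 min RT substrate incubation.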
HCMV inh: human cytomegalovirus inhibition; HFF cells, HCMV-luciferase reporter, 72 h; active compounds read low; activity change, negative = inhibition, % at 57.5 µM; actives 4.5% (n = 410,000); in the data active = activity change below about -60%; inconclusive = no clear call, values can overlap the other calls; inactive = above about -39%
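Cell-based, HFFs, 1000 cells/well, 16 h 37C; cpds in DMSO + HCMV-luc, MOI 1 PFU/cell; 72 h 37C; OneGlo luminescence after 5 min RT; norm. to buffer vs Salinomycin 10uM.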
Pf growth 96h: P. falciparum growth inhibition at 96 hours; P. falciparum luciferase reporter growth, 96 h; Potency, µM (series often up to 28.7 µM), most hits filed as inhibitors; actives 6.9% (n = 320,000); AID 504834
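Infected RBCs, 2% Hct / 0.05% parasitemia final; luciferase-reporter P. falciparum; cpd 96 h, 37 C, 5% CO2; luciferase detection reagent; luminescence.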
SARS PLP yeast: inhibitors of SARS-CoV papain-like protease in yeast; S. cerevisiae expressing SARS-CoV PLpro, growth rescue; actives 0.19% (n = 330,000); Potency, µM (doses to about 32.9 µM), most hits filed as activators; calls by dose curve; note: nearly all actives have a fitted effect of over 55% in size
Pf growth 48h: P. falciparum growth inhibition at 48 hours (one generation); P. falciparum luciferase growth in erythrocytes, 48 h; Potency, µM (top dose mostly 28.7 µM), actives largely listed as inhibitors; actives 5.9% (n = 310,000)
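Parasite viability was followed by luminescence of a genomically integrated firefly luciferase. Cultures held 0.1% parasitemia at 2% hematocrit (final), incubated under 5% CO2 at 37 C.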
Sm TGR block: S. mansoni TGR enzyme inhibition. Q962Y6. purified TGR, DTNB reduction, TNB absorbance 405 nm. Potency, µM (highest dose often 114 µM), usual class: inhibitors. actives 3% (n = 360,000); note: nearly all actives have a fitted effect of over 60% in size
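TGR 20 nM + NADPH 100 uM (dispensed conc.), cpd preinc 15 min RT; start with NADPH (500 uM addition) then DTNB (15 mM addition). Kinetic TNB absorbance, 405 nm filter. Four-parameter Hill fit across titration.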
A number is an active result; – = inactive; ? = inconclusive; · = no result given; ! = not active in a repeat; [ ] = another dose, or the depositor's remark. Unless noted, calls come from the whole dose curve; as a rule, active = well fitted curve in the direction sought with a large enough effect; inconclusive = small, poorly fitted or top-dose-only effect, or another doubt; inactive = no such curve, though single readings can be large; an effect the other way counts as inactive or inconclusive.

SMILES | HCV inh | HCMV inh | Pf growth 96h | SARS PLP yeast | Pf growth 48h | Sm TGR block
COc1cc(C(=S)N2CCOCC2)ccc1OS(=O)(=O)c1ccc(Cl)cc1 | – | – | – | – | – | –
CC(=O)C12CCCCC1CC1C3CC(C)C4(O)CC(=O)CCC4(C)C3CCC12C (stereo unspecified) | – | – | 9.28µM | – | – | –
CO/N=C/c1ccc(N2CCN(C(=O)c3ccc(Cl)cc3Cl)CC2)c([N+](=O)[O-])c1 | 8.9µM | -98 | – | – | – | –
Cc1ccc(-n2c(NN)nc3ccccc3c2=O)c(C)c1 | – | – | 9.3µM | – | ? | –
CC(C)c1ccc(NC2(C#N)C(=O)Nc3ccccc32)cc1 (stereo unspecified) | – | -72 | · | – | – | –
Cc1ccc(OCC(=O)Nc2ccc(N3CCN(C(=O)c4ccco4)CC3)cc2)cc1 | ? | ? | 5.22µM | – | ? | –
Cc1c(Cl)cccc1-n1c(SCC(=O)NCc2cccs2)nnc1-c1ccncc1 | – | – | ? | – | ? | –
Cc1cccc(-n2c(C)nc3ccccc3c2=O)n1 | – | – | 5.2µM | – | – | –
CC(=O)NC1CC2CCCC(C1)N2C(=O)Nc1c(C)cccc1C (stereo unspecified) | · | – | · | · | · | ·
CCC(=O)N1c2nc(-c3ccco3)nn2C2(CCCCC2)[C@@H]2CCCC[C@@H]21 | · | – | · | · | · | 40µM
O=C(c1ccco1)N(CCC(c1ccccc1)c1ccco1)Cc1ccccc1 (stereo unspecified) | – | – | 13µM | – | ? | 50µM
CN(C)C(=O)c1ccc(-c2cc3cnc(Nc4ccccc4Cl)cc3[nH]2)cc1 | · | – | · | · | · | ·
CCOC(=O)c1nnn(-c2ccc([N+](=O)[O-])cc2[N+](=O)[O-])c1C | ? | – | – | – | 11.7µM | –
COC1=CC(=O)[C@@]2([C@@H]1O)[C@@H](Cl)C[C@]13C(OC)=C(OC)C(=O)C[C@]21CCN3C | – | – | · | – | · | ·
CCC(C(=O)NCc1cccnc1)c1ccccc1 (stereo unspecified) | – | – | ? | – | – | ·
COc1cccc(C2NC(=O)NC(C)=C2C(=O)Nc2ccc(C)cc2)c1 (stereo unspecified) | – | – | – | – | ? | –
Cn1cc(C(=O)NCC2COc3ccccc3O2)c(=O)c2cc(S(=O)(=O)N3CCCCC3)ccc21 (stereo unspecified) | – | – | · | – | 12µM | –
C[C@H]1[C@H](C)CC[C@]2(C(=O)O)CC[C@]3(C)C(=CC[C@@H]4[C@@]5(C)C[C@@H](O)[C@H](O)C(C)(C)[C@@H]5CC[C@]43C)[C@H]12 | –[8.37 µM] | · | – | – | – | –
COc1ccc(-c2nsc(SCC(=O)Nc3cc(C)on3)n2)cc1 | ? | – | ? | – | 5.86µM | ?
COC(=O)CC1C(=O)NCCN1C(=S)Nc1cc(C)cc(C)c1 (stereo unspecified) | – | – | ? | – | – | –
COCCNC(=O)C1(C)CCCN(Cc2ccc(-n3ccnc3)cc2)C1 (stereo unspecified) | · | – | · | · | · | ·
CCOC(=O)c1cc2c(=O)n3ccccc3nc2n(Cc2ccco2)c1=NC(=O)c1ccccc1Br | · | – | · | · | · | 1.6µM
O=C(Nc1cccc(Cl)c1)N1CCSc2cc(Cl)ccc21 | ? | – | 13µM | – | ? | –
CCOCc1cnc(C)nc1NCC(=O)c1c(C)[nH]c2ccc(OC)cc12 | – | – | 0.41µM | – | · | –
COc1ccc(Nc2ncc(C(=O)Nc3cccc(OC)c3)c3ccccc23)cc1 | · | – | · | · | · | –
SMILES | HCV inh | HCMV inh | Pf growth 96h | SARS PLP yeast | Pf growth 48h | Sm TGR block
CCc1ccccc1NC(=O)Cn1c(=O)nc(-c2ccccc2)c2ccccc21 | · | – | · | · | · | –
Cc1noc(/C=C/c2ccco2)c1S(=O)(=O)N1CCC(C(=O)N2CCc3ccccc3C2)CC1 | 11µM | · | ? | – | 9.3µM | 11µM
Cc1cc(/C=C2/NC(=O)N(Cc3ccccc3F)C2=O)c(C)n1-c1ccccn1 | – | – | ? | – | 9.3µM | ?
COc1ccccc1CCNC(=O)c1c(N)[nH]c(C(=O)c2ccccc2)c1-c1ccc(Br)cc1 | · | – | · | · | · | ·
COc1ccc(-c2c(C)sc(NC(=O)c3ccnn3C)c2C#N)cc1 | ? | -89 | – | – | – | –
O=C(N/N=C/c1cn(Cc2ccccc2)c2ccccc12)c1cccnc1 | ? | – | – | – | ? | –
O=C(c1ccco1)N1CCN(C(c2coc3ccc(Cl)cc3c2=O)c2nnnn2C2CCCC2)CC1 (stereo unspecified) | – | – | · | · | · | ·
c1ccc2c(CN3CCCCC3)c[nH]c2c1 | – | – | – | – | – | –
CCOc1ccccc1NC(=O)C1CCCN1C(=O)OCc1ccccc1 (stereo unspecified) | ? | – | 9.3µM | – | – | –
Cc1nn(-c2ccccc2)c2sc(C(=O)N3CCCCC3)cc12 | ? | · | – | · | – | –
CN(c1nc(-c2ccc(Br)cc2)cs1)C1CCS(=O)(=O)C1 (stereo unspecified) | ? | – | – | – | – | –
Cc1cc(C)c(S(=O)(=O)N2CCCC(C(=O)NC3CCCC3)C2)c(C)c1 (stereo unspecified) | – | – | – | – | – | –
COc1ccc(NC(=S)Nc2ccc(N(C)C(C)=O)cc2)cc1 | – | -98 | –[1.15 µM] | – | – | –
CN1CCN(c2ccc(NC(=O)c3ccc(C(F)(F)F)cc3)cn2)CC1 | 11µM | – | ? | – | ? | –
COc1cccc(-c2nn(C)c3sc(C(=O)NCc4ccc5c(c4)OCO5)cc23)c1 | 14.1µM | – | – | – | · | –
CCc1ccc2oc(-c3ccc(C)c(NC(=O)Cc4ccccc4)c3)nc2c1 | · | – | · | · | · | –
CCOc1ccc(C(C(=O)NC2CCCCC2)N(C(=O)Cc2cccs2)c2ccc(-n3cnnn3)c(OC)c2)cc1 (stereo unspecified) | – | – | 7.4µM | ? | 10µM | –
N#Cc1ccccc1OCC(=O)Nc1cccc(S(=O)(=O)N2CCCCCC2)c1 | ? | – | ? | – | 13.1µM | –
CN1C(=O)CC(N2CCC(C(N)=O)(N3CCCCC3)CC2)C1=O (stereo unspecified) | – | – | – | – | – | –
O=C(Cc1ccc(Cl)cc1)NCCc1c[nH]c2ccccc12 | – | – | · | · | · | ·
CCN1C(=NCC(C)C)N[C@@H](c2cccc(C(F)(F)F)c2)C(C(=O)OC)=C1C | –[8.37 µM] | – | 0.928µM | – | 13.1µM | –
CCn1c2ccccc2c(=O)c2ccccc21 | ? | – | – | – | ? | –
O=C(CCc1ccccc1)NCc1nc2cccnc2n1Cc1ccc(F)cc1 | · | ? | · | · | · | –
CC(/C=N/NC(=O)c1cccs1)=C\c1ccco1 | – | – | ? | – | – | 31.6µM
COc1cc(Cn2c(-c3ccc(O)c(OC)c3)nc3ccccc32)ccc1O | – | – | 13µM | – | 2.9µM | –
CN(CC(=O)Nc1ccc(Cl)c(Cl)c1)C(=O)CC1OC(=O)c2ccccc21 (stereo unspecified) | – | – | – | · | – | –
CCOC(=O)C1CCN(C(=O)COC(=O)c2cccc(NS(=O)(=O)c3ccccc3)c2)CC1 | ? | – | · | · | · | ·
